HT1080-NT tox – qHTS for induction of synthetic lethality in tumor cells producing 2HG: qHTS for the HT-1080-NT fibrosarcoma cell line; HT-1080-NT fibrosarcoma viability, CellTiter-Glo ATP luminescence, 48 h; Potency, µM (doses to about 46.1 µM), for inactives: at the top dose activity, negative = less viability, hits mostly cytotoxic; 1.6% of 360,000 active;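 also: NT is the 2HG producing partner of a matched IDH1 knockdown line; potency is read from the fitted curve at half-maximal effect; 0% = DMSO-treated cells and -100% = media-only wells without cells; nearly all actives have a fitted effect of over 55% in size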
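Toxicity toward the 2HG-producing NT line was scored as %Activity, normalised to DMSO and no-cell wells, from CellTiter-Glo luminescence after 48 hours' treatment.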
HT1080 IDH1KD tx – qHTS for induction of synthetic lethality in tumor cells producing 2HG: qHTS for the HT-1080-IDH1KD cell line; Potency, µM (titrated, usually from 46.1 µM), for the others: top-dose activity, negative = toxicity, hits mostly cytotoxic; 2% of 360,000 active; AID 686971, 2013; HT-1080 IDH1 knockdown viability, ATP luminescence, 48 h;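 also: potency is read from the fitted curve at half-maximal effect; 0% = DMSO wells and -100% = cell-free medium wells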
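% activity derives from luminescence (CellTiter-Glo), normalised to DMSO and no-cell wells. HT-1080-IDH1KD cells, 750/well, had 48 h compound exposure at 37 °C.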
DT40 TDP1 CPT – qHTS for Inhibitors of human tyrosyl-DNA phosphodiesterase 1 (TDP1): qHTS in cells in presence of CPT; chicken DT40 Tdp1-/-;hTDP1 cells + 20 nM CPT, ATP luminescence, 48 h; 12% of 420,000 active; Potency, µM (highest dose often 46.2 µM), inactives show top-dose activity change, negative = growth inhibition, usual class: inhibitors; also: potency is read from the fitted curve at half-maximal effect; nearly all actives have a fitted effect of over 55% in size
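Cell growth measured by CellTiter-Glo luminescence after a minimum 48 h, 37 C compound exposure with 20 nM CPT in Tdp1-knockout DT40 cells stably expressing hTDP1, seeded 400/well; qHTS titration format.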
TDP1 cell noCPT – qHTS for Inhibitors of human tyrosyl-DNA phosphodiesterase 1 (TDP1): qHTS in cells in absence of CPT. 15% of 420,000 active. Potency, µM (titrated, usually from 46.2 µM), without a hit: at the highest dose activity change, negative = growth inhibition, most hits filed as inhibitors. DT40 Tdp1-/- hTDP1 cells, no CPT, ATP luminescence, 48 h; also: potency is read from the fitted curve at half-maximal effect; nearly all actives have a fitted effect of over 55% in size
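Chicken DT40 Tdp1-/- cells complemented with human TDP1, screened without camptothecin (DMSO vehicle only), 400 cells/well. Compounds pin-transferred, cells incubated at 37 °C for at least 48 hr. Growth read as ATP-dependent luminescence (CellTiter-Glo, 30 min at RT).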
IL1B secr inh – qHTS for Inhibitors of Inflammasome Signaling: IL-1-beta AlphaLISA Primary Screen. activity change, % at 57.5 µM. THP-1 LPS/ATP IL-1B secretion, AlphaLISA, 16 h; active compounds read low. AID 743279, 2014. 4.7% of 360,000 active; in the data active = activity change below about -50%; inconclusive = mostly about -30% to -49%
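THP-1 cells pretreated 1 hr with compounds (up to 57.5 uM final), then stimulated with LPS (250 ng/mL final) plus ATP (1.25 mM final); secreted IL-1B measured by AlphaLISA after 16 hr, decreased signal indicating inhibition.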
ALOX12 inh – Primary qHTS assay for inhibitors of human arachidonate 12S-lipoxygenase (ALOX12): Round 2; Polyunsaturated fatty acid lipoxygenase ALOX12 (Homo sapiens), P18054; purified 12hLO, xylenol orange hydroperoxide absorbance; Potency, µM (top dose mostly 108 µM), for the others: at the highest dose activity change, negative = inhibition, most hits filed as inhibitors; 1.1% of 580,000 active; AID 1671190, 2021; also: potency is read from the fitted curve at half-maximal effect
Target sequence (P18054 whole entry, looked up): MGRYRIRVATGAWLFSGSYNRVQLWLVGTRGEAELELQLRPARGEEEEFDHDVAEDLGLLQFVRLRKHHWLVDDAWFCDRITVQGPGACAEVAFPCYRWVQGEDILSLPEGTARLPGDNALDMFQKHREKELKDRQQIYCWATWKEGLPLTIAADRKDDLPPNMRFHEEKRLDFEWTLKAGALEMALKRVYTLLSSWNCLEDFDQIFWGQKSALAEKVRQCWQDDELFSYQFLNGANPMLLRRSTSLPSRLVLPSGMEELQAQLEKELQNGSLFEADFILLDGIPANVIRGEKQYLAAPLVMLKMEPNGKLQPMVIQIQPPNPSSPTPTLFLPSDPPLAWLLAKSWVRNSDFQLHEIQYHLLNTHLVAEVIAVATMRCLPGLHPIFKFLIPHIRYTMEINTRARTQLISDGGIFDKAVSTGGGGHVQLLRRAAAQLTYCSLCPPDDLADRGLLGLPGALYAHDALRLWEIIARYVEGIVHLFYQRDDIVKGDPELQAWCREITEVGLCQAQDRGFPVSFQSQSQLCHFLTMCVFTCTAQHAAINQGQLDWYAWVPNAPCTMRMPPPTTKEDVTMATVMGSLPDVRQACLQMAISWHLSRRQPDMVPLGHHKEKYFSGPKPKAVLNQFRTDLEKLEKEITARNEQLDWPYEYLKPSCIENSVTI
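Purified human 12hLO (150 nM final) in 25 mM Hepes, 0.01% Triton X-100, pH 7.0 was preincubated 15 min at room temperature with compound. Then 40 uM arachidonic acid was added, 30 min. Hydroperoxide was read by Fe-XO absorbance ratio 573/405 nm.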
* marks the source's active call; other numbers are inactive results; i = inactive; ? = inconclusive; / = no result shown; ! = not confirmed by another sample; [ ] = another dose, or the depositor's remark. This is one part of a sample in which hits are shown more often than they occur. Unless noted, calls follow the shape of the dose curve; as a rule, active = well fitted curve in the direction sought with a large enough effect; inconclusive = small, poorly fitted or top-dose-only effect, or another doubt; inactive = no such curve, though single readings can be large; an effect the other way counts as inactive or inconclusive. Unless noted, % is scaled to controls: 0 for no effect and ±100 for the full control effect.

SMILES	HT1080-NT tox	HT1080 IDH1KD tx	DT40 TDP1 CPT	TDP1 cell noCPT	IL1B secr inh	ALOX12 inh
Cc1cc(C)cc(-n2c(/C=C/c3cccc(F)c3)nc3ccccc3c2=O)c1	/	/	21µM*	?	/	6%
O=C1NC[C@H](CCCCN2C[C@H](Cc3ccccc3)N(CC3CCCCC3)C(=O)C2=O)N(CCC2CCCCC2)C1=O	15%	3%	?	?	-8	?
C=CCn1c(O)c(C=NC2CCN(Cc3ccccc3)CC2)c(=O)[nH]c1=O	?	11%	-7%	-20%	0	0%
Cc1c(C(=O)O)cc(-c2ccccc2)n1Cc1ccccc1	-10%	-9%	5%	-3%	0	-5%
C=C(C)[C@@]12OC3(c4ccccc4)O[C@@H]1C1[C@@H]4O[C@]4(CO)[C@@H](O)[C@]4(O)C(=O)C(C)=C[C@H]4[C@@]1(O3)[C@H](C)[C@H]2OC(=O)/C=C/C=C/c1ccccc1 (stereo partly drawn)	?	?	16µM*	3.3µM*	97	/
C=C1C(=O)O[C@@H]2C[C@@H](C)[C@H]3C=CC(=O)[C@]3(O)C[C@@H]12	-19%	-16%	4.6µM*	4.6µM*	-99*	9%
CCC(=NCCc1ccccc1)c1c(O)n(C)c(=O)n(C)c1=O	?	?	?	8.2µM*	-19	210%
COc1ccc(C(c2nnnn2-c2c(C)cccc2C)N2CCC(n3c(=O)[nH]c4ccccc43)CC2)cc1 (stereo not drawn)	?	?	8.2µM*	9.2µM*	-92*	-19%
Cc1ccc(C(=O)NC[C@H]2C[C@@H]3CCN2C[C@@H]3c2cc(-c3cccs3)nn2C)cc1	/	/	/	/	/	62%[176 µM]
Cc1cccc(Oc2nc3c(C)cccn3c(=O)c2/C=C(\C#N)c2nc3ccccc3s2)c1	/	/	?	18µM*	/	?
CN(C)[C@@H]1C(=O)C(C(N)=O)=C(O)[C@@]2(O)C(=O)C3=C(O)c4c(O)ccc(Cl)c4[C@@](C)(O)C3C[C@@H]12 (stereo partly drawn)	?	?	?	23µM*	-12	-25%
O=C(Nc1cc2c(cc1C(=O)c1ccc(Br)cc1)OCCO2)c1ccc(Cl)cc1	/	/	23µM*	?	/	-26%
O=[N+]([O-])c1ccc(NCCOc2ccccc2)c2ncccc12	/	/	/	/	/	1%
CN(C)Cc1ccccc1-c1ccc2n(c1=O)C[C@H]1C[C@@H]2CN(C(=O)c2ccco2)C1	/	/	/	/	/	-2%[176 µM]
OC[C@@H](O)[C@H]1O[C@@H]2O[C@@H](C(Cl)(Cl)Cl)O[C@@H]2[C@H]1O	/	/	0%	-23%	/	/
COC(=O)C1=C(c2ccc(OCc3ccccc3)cc2)C[C@@H]2CC[C@H]1N2C(=O)NCc1ccc(N(C)C)cc1	4%	10%	?	?	32	21%
Cc1ccc(-n2c(/C=C/c3cccs3)nc3ccccc3c2=O)cc1C	/	/	?	?	/	1%
C[C@]12CC[C@@H]3c4ccc(OC(=O)N(CCCl)CCCl)cc4CC[C@H]3[C@@H]1CC[C@@H]2OP(=O)(O)O	/	/	3%	-3%	/	22µM*
CC(C)C12CN3CN(C1)CC(C(C)C)(C3)C2=O	/	/	/	/	/	0%
Cc1nc2ccc(Cl)cc2c(=O)n1-c1ccccc1Cl	-15%	-25%	-26%	-85%	-11	0%
C=CC[N+](CC#CCO)(CCCC)CCCC	/	/	/	/	/	22%
CC(CCc1ccccc1)NC(C)C(O)c1ccc(O)cc1 (stereo not drawn)	0%	-1%	?	23µM*!	-23	-10%
Cc1ccc(-c2nc(CN3C(=O)CN=C(c4ccccc4)c4ccccc43)c(C)o2)cc1	/	/	?	18µM*	/	-16%
COC(=O)C1=C(c2ccc(OCc3ccccc3)cc2)C[C@@H]2CC[C@H]1N2C(=O)NCc1cccc(C(F)(F)F)c1	0%	-8%	21µM*	21µM*	0	0%
COc1cc(C2SCC(=O)Nc3[nH]ncc32)ccc1OCC(C)C (stereo not drawn)	/	/	/	/	/	-6%
SMILES	HT1080-NT tox	HT1080 IDH1KD tx	DT40 TDP1 CPT	TDP1 cell noCPT	IL1B secr inh	ALOX12 inh
c1ccc(C2c3ccccc3-n3nncc3CN2CC2CCCCC2)cc1 (stereo not drawn)	-2%	-23%	?	?	16	0%
O[C@H]1[C@H](NCc2ccncc2)[C@H]2CO[C@H](O2)[C@@H]1N1CCOCC1	/	/	/	/	/	-23%[176 µM]
COCCCn1c(N)c(C(=O)OC(C)COC)c2nc3ccccc3nc21 (stereo not drawn)	-4%	-3%	-8%	-17%	-20	0%
CC1(C)N([O])C(c2ccc(C(=O)O)cc2)=[N+]([O-])C1(C)C	/	/	16%	-25%	/	/
COc1cccc(S(=O)(=O)N2CCC3(C2)C(=O)N(C)c2ccc(OC)cc23)c1 (stereo not drawn)	/	/	/	/	/	-1%
COC[C@H]1CCCN1C[C@H]1CN2CC[C@H]1C[C@@H]2CNC(=O)c1ccc(C(F)(F)F)cc1	/	/	/	/	/	96%[176 µM]
COc1ccc(-c2cc(C(=O)N3CCN(c4ccccc4OC)CC3)c3cc(C(C)C)ccc3n2)cc1	/	/	23µM*	21µM*	/	?
S=P(NCCSCc1ccccc1)(N1CC1)N1CC1	-10%	-18%	3.7µM*	7.3µM*	-21	-15%
COc1ccc(OC(=O)N(C)C[C@@H]2OCc3ccccc3-c3c(n(C)c4ccccc34)C(=O)N([C@H](C)CO)C[C@@H]2C)cc1	-6%	-8%	6%	23µM*	-11	-13%
CC(C)N1C[C@@H]2OCC(=O)N(Cc3ccccn3)[C@@H]2C1	/	/	/	/	/	61%[176 µM]

Compound activity deposited in PubChem by National Center for Advancing Translational Sciences (NCATS).
